Assay outcomes: PubChem, several laboratories
CYP2C19 inhib: human CYP2C19 inhibition; CYP2C19 Supersomes, luciferin-H EGE luminescence, 30 min; inhibition, % at 5 µM; 96,000 compounds, 21% hits;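 active = CYP2C19 inhibition above a set limit at 5 µM in the primary screen, cut at about 50% in these data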
sEH activator: increases human soluble epoxide hydrolase activity. activation, % at 2 µM. 91,000 compounds, 0.04% hits. AID 717. purified human sEH enzymatic activity, activator screen. P34913; in the data active = activation above about 37%
Target sequence (P34913 whole entry, looked up): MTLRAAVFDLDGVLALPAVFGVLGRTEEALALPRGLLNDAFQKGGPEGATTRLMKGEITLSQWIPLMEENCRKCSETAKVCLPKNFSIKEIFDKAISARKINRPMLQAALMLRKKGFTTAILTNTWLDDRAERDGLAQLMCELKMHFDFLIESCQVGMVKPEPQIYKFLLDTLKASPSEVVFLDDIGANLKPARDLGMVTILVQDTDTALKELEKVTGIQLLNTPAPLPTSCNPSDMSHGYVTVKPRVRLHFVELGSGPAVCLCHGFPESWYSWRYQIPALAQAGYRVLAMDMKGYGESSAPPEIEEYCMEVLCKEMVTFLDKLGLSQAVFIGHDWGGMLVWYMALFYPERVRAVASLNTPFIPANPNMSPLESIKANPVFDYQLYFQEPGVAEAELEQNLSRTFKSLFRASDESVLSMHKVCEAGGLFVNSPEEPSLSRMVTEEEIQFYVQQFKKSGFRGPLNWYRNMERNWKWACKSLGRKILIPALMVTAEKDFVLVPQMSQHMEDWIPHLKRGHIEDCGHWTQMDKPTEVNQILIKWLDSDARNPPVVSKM
CYP2C19 act: cytochrome P450 2C19 (human) activation; P33261; recombinant CYP2C19, luciferin-H EGE luminescence; active compounds read high; 0 = fully inhibited enzyme, 1 = untreated enzyme; activation factor at 5 µM; 96,000 tested, under 10 active; AID 1025;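 active = activation factor of at least 2 at 5 µM in the primary screen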
CYP2C9 inhib: human CYP2C9 inhibition; inhibition, % at 5 µM; 96,000 compounds, 20% hits; CYP2C9 Supersomes, luciferin-H conversion, luminescence; AID 777;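 active = blocking of liver enzyme CYP2C9 beyond about 50% at 5 µM, limit read from the data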
CYP2C9 act: CYP2C9 (human) activation. P11712. recombinant CYP2C9, luciferin-H conversion, luminescence; active compounds read high; factor 1 = untreated enzyme, 0 = blocked. activation factor at 5 µM. 96,000 compounds, 1.4% hits;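 active = activation factor of 2 or more for CYP2C9 at a 5 µM dose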
sEH inh: inhibitors of human soluble epoxide hydrolase. P34913. recombinant human sEH enzymatic activity assay. inhibition, % at 2 µM. 91,000 compounds, 0.34% hits. AID 707; in the data active = inhibition above about 80%
Hits are given with their value; i = inactive; nt = no result given. These entries were drawn from the full list.

SMILES	CYP2C19 inhib	sEH activator	CYP2C19 act	CYP2C9 inhib	CYP2C9 act	sEH inh
COc1ccccc1N(CN1CCCC1=O)C(=O)c1ccccc1F	i	nt	i	i	i	nt
CCCCNC(=O)c1ccc2nc(-c3ccco3)c(-c3ccco3)nc2c1	i	nt	i	i	i	nt
CCOc1cc(S(=O)(=O)N2CCC(Cc3ccccc3)CC2)c(OCC)cc1-n1cnnn1	53	nt	i	73	i	nt
Cc1ccc(/C=N/NC(=S)NC(C)C)o1	51	i	i	i	i	i
CCC(Oc1ccccc1)C(=O)Nc1nnc(C)s1 (stereo unspecified)	i	i	i	63.0	i	i
COc1ccc(/C(O)=C/Sc2nnc(Cc3ccccc3)o2)cc1	i	i	i	i	i	i
Cn1nc(C(F)(F)F)cc1C(=O)NC1CCCCCC1	i	i	i	i	i	i
CCOC(=O)C1CCN(CC(=O)N2C(C)CCCC2C)CC1 (stereo unspecified)	63	nt	i	i	i	nt
O=C(CN1C(=O)C2(OCCCO2)c2ccccc21)NCc1ccccc1	63.8	nt	i	i	i	nt
Cc1c(C(=O)NCCSCc2ccc(Cl)cc2Cl)cccc1[N+](=O)[O-]	i	i	i	i	i	i
CCOc1ccccc1N(CC(=O)NC1CCCC1)C(=O)CCCC(=O)Nc1ccccn1	i	i	i	i	i	i
CCCCN=c1scc(-c2ccc3c(c2)NC(=O)CO3)n1N=C1CCCC1	i	i	i	i	i	i
CCOC(=O)C(NC(=O)c1ccc(OC)cc1)(OCC1(CC)COC1)C(F)(F)F (stereo unspecified)	i	i	i	63.4	i	i
CCS(=O)(=O)C(=C(Nc1ccc(OC)cc1)Nc1ccc(OC)cc1)S(=O)(=O)CC	i	i	i	i	i	i
CCOc1ccccc1NC(=O)C1CCN(S(=O)(=O)c2ccc(OC)c(OC)c2)CC1	i	nt	i	i	i	nt
O=C1CC(C(=O)N(c2ccc(F)cc2)C(C(=O)NC2CCCC2)c2ccccn2)CS1 (stereo unspecified)	i	i	i	i	i	i
Cc1ccc(S(=O)(=O)Nc2ccc3nc(-c4cccn4C)[nH]c3c2)cc1	100	i	i	100	i	i
COc1ccc(CCN(C(=O)c2ccc(F)cc2)C2=CC3CCC(C2)N3C)cc1OC (stereo unspecified)	i	nt	i	i	i	nt
O=C(CN1C(=O)c2ccccc2S1(=O)=O)NCCSCc1ccco1	i	nt	i	i	i	nt
N=c1oc2ccc3ccccc3c2cc1-c1nnc2n1CCCCC2	i	i	i	i	2.1	i
CCC(OC(=O)CC1Sc2ccccc2NC1=O)C(=O)NCC1CCCO1 (stereo unspecified)	i	i	i	i	i	i
O=S(=O)(c1cccc2cccnc12)N1CCc2ccccc21	i	i	i	i	i	i
COc1ccc(-c2noc(CCC(=O)Nc3cccnc3)n2)cc1OC	i	i	i	i	i	i
O=C(CN1CCN(c2ccccc2)CC1)N1N=CCC1c1ccccc1 (stereo unspecified)	i	i	i	i	i	i
O=C(NCC(=O)N(Cc1ccccc1)C(C(=O)NC1CCCCC1)c1ccco1)c1ccco1 (stereo unspecified)	nt	i	nt	nt	nt	i
SMILES	CYP2C19 inhib	sEH activator	CYP2C19 act	CYP2C9 inhib	CYP2C9 act	sEH inh
Cc1noc(C)c1S(=O)(=O)N1CCC(C(=O)Nc2ccc(OC(F)(F)F)cc2)CC1	i	i	i	i	i	i
CC(NC(=O)c1cccs1)C(c1cccs1)N1CCOCC1 (stereo unspecified)	nt	i	nt	nt	nt	i
CCc1ccc(-c2nc(-c3ccncc3)no2)cc1	99	i	i	84	i	i
CS(=O)(=O)N(CC(=O)NCCc1ccccc1)C1CCCCC1	i	i	i	i	i	i
Cc1ccc(S(=O)(=O)NCC(=O)NCc2ccncc2)cc1	nt	i	nt	nt	nt	i
CC(=O)OC(C(=O)Nc1ccccc1C)C(OC(C)=O)C(OC(C)=O)C(OC(C)=O)C(=O)Nc1ccccc1C (stereo unspecified)	nt	i	nt	nt	nt	i
O=C(NC1CCCCC1)c1cccc(Cn2cc(Cl)cn2)c1	i	i	i	i	i	i
COc1ccccc1S(=O)(=O)Cc1ccc(C(=O)NC(C)c2ccc3c(c2)OCCO3)o1 (stereo unspecified)	52	i	i	62	i	i
CN(C)CCNC(=O)c1c(O)c2c([nH]c1=O)CCCC2	i	i	i	i	i	i
CCc1cccc2c(SC(C)C(=O)NCC3CCCO3)nc(-c3ccccc3)nc12 (stereo unspecified)	i	i	i	61	i	i
Cc1ccc(Nc2nc(-c3sc(NC(=O)c4cccc(Cl)c4)nc3C)cs2)cc1	i	i	i	i	i	i
O=C(Nc1sc2c(c1C(=O)NC1CC1)CCCCCC2)c1ccco1	i	i	i	i	i	i
O=C(COc1ccc(Br)cc1CO)Nc1ccccc1F	95	i	i	67	i	i
